# MARV entry inh – blocks Marburg virus binding to or entry into cells | Marburg virus pseudotyped entry inhibition, cell reporter | Potency, µM (doses to about 37.8 µM), for inactives: top-dose activity change, negative = inhibition, most hits filed as inhibitors | 300,000 compounds, 1.8% hits | AID 540276; calls by dose curve; tested in HEK293 cells; also: potency is read from the fitted curve at half-maximal effect; % is scaled to controls: 0 for no effect and ±100 for the full control effect
# Lassa entry inh – blocks Lassa virus binding to or entry into cells; 300,000 compounds, 1.2% hits; AID 540256; Potency, µM (highest dose often 37.9 µM), inactives show at the highest dose activity change, negative = inhibition, usual class: inhibitors; Lassa virus pseudotype entry inhibition, cell reporter; calls by dose curve; tested in HEK293 cells; also: potency is read from the fitted curve at half-maximal effect; % is scaled to controls: 0 for no effect and ±100 for the full control effect; nearly all actives have a fitted effect of over 50% in size
# HCMV inh – human cytomegalovirus inhibition. HFF cells, HCMV-luciferase reporter, 72 h; stronger effect = lower value. activity change, negative = inhibition, % at 57.5 µM. 410,000 compounds, 4.5% hits. AID 1259415; in the data active = activity change below about -60%; inconclusive = no clear call, values can overlap the other calls; inactive = above about -39%; also: % is scaled to controls: 0 for no effect and ±100 for the full control effect
#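 After 16 h attachment at 37C, HFF cells received test compound and HCMV-luciferase (1 PFU/cell); reporter luminescence read 72 h later, data normalized against buffer-only and known inhibitor Salinomycin.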
# FMDV inh – blocks foot and mouth disease virus; FMDV antiviral cell-based qHTS; Potency, µM (series often up to 57.9 µM), without a hit: top-dose activity change, negative = inhibition, most hits filed as inhibitors; 410,000 compounds, 1.2% hits; AID 1159524; calls by dose curve; tested in HEK293T cells; also: read-out not given here; potency is read from the fitted curve at half-maximal effect; % is scaled to controls: 0 for no effect and ±100 for the full control effect; nearly all actives have a fitted effect of over 45% in size
# SARS PLpro yeast – blocks SARS-CoV papain-like protease in a yeast assay; S. cerevisiae expressing SARS-CoV PLpro, growth rescue; Potency, µM (top dose mostly 32.9 µM), for inactives: top-dose activity, positive = growth rescue, usual class: activators; 330,000 compounds, 0.19% hits; calls by dose curve; also: potency is read from the fitted curve at half-maximal effect; 0% is about no effect; nearly all actives have a fitted effect of over 55% in size
# HCV inh – inhibitors of hepatitis C virus infection. Huh7.5.1 HCVcc-Cre infection, luciferase reporter, 44 h. Potency, µM (doses to about 41.8 µM), without a hit: top-dose activity change, negative = inhibition, usual class: inhibitors. 340,000 compounds, 3.4% hits; active = well fitted inhibition curve with a large enough effect; inconclusive = small, poorly fitted or top-dose-only effect, or another doubt; inactive = no such curve, though single readings can be large or run the other way; also: potency is read from the fitted curve at half-maximal effect; % is scaled to controls: 0 for no effect and ±100 for the full control effect
#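 Compounds are dispensed onto cells plated 4 h earlier at 1,000 per well, with HCVcc-Cre virus (about 0.5 moi) added next. Following 44 h of culture, luminescent signal is measured for 15 sec after 15 min with substrate at room temperature.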
# An asterisk follows results filed as active; ? = inconclusive; / = no result shown; [ ] = remark or other dose. Sampled rows, rich in hits. Any-hit rate of the full collection: about 8%.
SMILES,MARV entry inh,Lassa entry inh,HCMV inh,FMDV inh,SARS PLpro yeast,HCV inh
COc1ccc(C(=O)Nc2ccc3ccccc3c2)cc1OC,1.9%,?,120.5,59.3%,0.6%,?
O=C(c1cc2ccccc2oc1=O)N1CCN(c2ccc(Cl)cc2)CC1,8.9%[46.1 µM],6.4%[46.1 µM],-2.0,-19.0%,/,/
O=C(CSc1nc2ccccc2c(=O)n1-c1ccc(F)cc1)Nc1ccc(C(=O)O)cc1,-0.3%,10.7%,35.9,5.1%,-0.1%,2.5%
CCC1CN(CCNC(=O)c2ccc3c(c2)OCCO3)Cc2cc(OC)ccc2O1 (centres undefined),/,/,/,8.3%,/,/
O=C(N/N=C/c1ccc(O)c2ncccc12)c1cccc(Br)c1,13µM*,?,-98.9*,-3.7%,-4.0%,3.55µM*
CCNc1nc(SCC(=O)Nc2ccc(Cl)c(Cl)c2)nc(N(C)C)n1,/,/,59.0,?,-7.9%,?
CC(Oc1ccc(Br)cc1)c1nc2c3ccccc3nc(=S)n2[nH]1 (centres undefined),?,?,-29.0,-14.0%,-2.6%,-2.3%
O=C(COC(=O)C1(c2ccc(F)cc2)CCCC1)N1CCN(C(=O)c2ccco2)CC1,-6.6%,-19.0%,-106.2*,?,-2.5%,?
Nc1ccc(-c2nc3ccc(C(=O)O)cc3s2)cc1,0.461µM*,0.461µM*,-84.6*,?,-9.4%,12.8%
CC(C)=CCC/C(C)=C/CNC(=O)C[C@H]1C[C@H](C(=O)N(C(C)C)C(C)C)[C@@]2(C)c3[nH]c4cc(CCC(=O)N(C)C)ccc4c3CCN2C1=O,/,/,-15.2,?,-1.3%,10µM*
C[C@H]1CC[C@H]2C(=O)O[C@H](CO)CN2[C@H]1c1ccc(Br)cc1,-20.5%[14.2 µM],?,/,/,/,/
C=CCNC(=O)CSc1nnc(-c2cccc(S(=O)(=O)N3CCOCC3)c2)o1,/,/,6.5,-5.1%,/,/
CCOC(=O)c1c(CC(C)C)csc1NC(=O)COC(=O)c1cc(OC)c(OC)cc1[N+](=O)[O-],-1.1%,/,-71.5*,-1.4%,-14.2%,-6.9%
N#C/C(=C/c1ccc([N+](=O)[O-])cc1)C(=O)Nc1ccccc1O,?,13.5%,57.0,-10.5%,-56.0%,4.2%
COc1cc(NC(=O)c2cc([N+](=O)[O-])ccc2NC(=O)CNCc2ccccn2)cc(OC)c1,-17.7%[46.1 µM],11.2µM*,28.9,?,-0.2%,-13.6%
CC(=O)c1ccc(NC(=O)c2ncn(-c3ccccc3)n2)cc1,?,16.5%[46.1 µM],67.3,54.9%,/,/
CCCc1cc(NCc2ccccn2)n2nc(C)c(-c3ccccc3)c2n1,?,?,-94.6*,-13.2%,-4.5%,?
Cc1cc(C)cc(CC(=O)N2CCC2(C)C(=O)NS(=O)(=O)c2ccccc2)c1 (centres undefined),/,/,-7.2,-16.7%,/,/
O=C1c2ccccc2-c2onc3ccc(NCc4ccco4)c1c23,?,-24.1%,/,?,-12.3%,10µM*
Cc1nonc1NC(=O)CSc1nc(C23CC4CC(CC(C4)C2)C3)nc2ccccc12,/,/,-68.8*,-22.0%,0.9%,?
O=C(NCC1CCC2(CCN(Cc3cccc4cccnc34)CC2)O1)c1ccco1 (centres undefined),/,/,/,5.4%,/,/
COc1ccc(-c2cc(-c3ccccc3)c(C#N)c(S(C)(=O)=O)n2)cc1,?,?,-65.7*,39.8µM*,4.0%,25.9%
COc1cc(-c2nc(SCC(=O)Nc3ccc(C)cc3)c(-c3ccc(F)cc3)[nH]2)cc(OC)c1OC,?,?,-61.2*,-25.6%,/,/
Cc1ccc(-c2nc(CN(C)Cc3cccc4cnccc34)c(C)o2)s1,/,/,-66.6*,?,-1.7%,?
CCCCOc1ccc(C(=O)NCC(=O)NCCOc2ccc(C)cc2)cc1,/,/,0.0,13.1%,-0.1%[6.58 µM],3.1%
SMILES,MARV entry inh,Lassa entry inh,HCMV inh,FMDV inh,SARS PLpro yeast,HCV inh
Cc1nn2c(=O)cc(COC(=O)c3cccc(NC(=O)c4ccc(C(C)(C)C)cc4)c3)nc2s1,/,?,-27.4,4.6%,/,/
CCn1c2ccccc2c2cc(NC(=O)CNCc3ccccc3OC)ccc21,5.62µM*,?,0.1,-5.3%,0.5%,?
Oc1ccc(N=Nc2n[nH]c(-c3ccc(Br)cc3)n2)cc1,?,?,-87.8*,17.6%,6.8%,12.1%
COc1ccc(N/C(=N/c2nc(C)cc(C)n2)NC(=O)c2ccccc2)cc1,0.4%[46.1 µM],23.1%[46.1 µM],0.9,6.2%,-1.6%,2.3%
CCC(NC(=O)Nc1cc(OC)ccc1OC)c1c(-n2cccc2)sc2c1CCN(CC)C2 (centres undefined),/,1.1%[46.1 µM],-72.8*,4.9%,/,/
O=C(N/N=C/c1cc(Br)ccc1O)c1ccncc1,2.82µM*,?,0.0,17.9%,-0.6%,?
O=C(CCN1C(=O)C2C3CCC(C3)C2C1=O)Nc1cccc(Cl)c1 (centres undefined),-6.2%,3.8%,66.4,1.6%,3.1%,/
CCOc1cc(/C=C/C(=O)c2ccc3c(c2)OCCO3)ccc1OCC(=O)N(C)C,?,/,-76.7*,14.1µM*,1.0%,?
Cc1ccc(OCCCCn2cnc3ccccc32)c(C)c1,?,?,-98.4*,-14.2%,?,?
COC(=O)c1cc(CNC(=O)c2ccccc2)cc(NC(=O)c2ccccc2OC)c1,/,/,/,5.6%,/,/
CCOC(=O)c1c(C)[nH]c(NC(=O)NNC(=O)c2ccccc2Cl)c1C,/,/,-27.3,-19.9%,-4.3%,11.2µM*
Fc1cccc(/C=N/Nc2nncc3ccccc23)c1,/,/,200.8,-5.6%,-6.7%,3.5%
COc1cccc(C2/C(=C(/O)c3cnn(-c4ccccc4)c3C)C(=O)C(=O)N2CCN(C)C)c1OC (centres undefined),1.12µM*,-7.1%,-11.4,0.0%,-0.7%,-3.7%
COc1cccc(C(=O)Nc2nc3c(s2)CCCC3)c1,-7.5%[46.1 µM],14.7%[46.1 µM],51.5,-29.9%,/,/
O=C(Nc1cccc(C(=O)NC2CC2)c1)c1ccc(Cl)c(S(=O)(=O)N2CCOCC2)c1,/,/,-22.1,?,2.0%,?
CCN1C(=O)/C(=C/N(C(C)=O)c2ccccc2)N(c2ccccc2)C1=S,-1.2%[46.1 µM],-23.9%,2.8,31.6µM*,3.1%,-8.1%
Cc1ccc2c(c1)nnn2C1CCN(S(=O)(=O)c2ccc3ccccc3c2)CC1,1.5%,?,-64.4*,?,13.3%,?
O=S(=O)(c1cc(Br)ccc1Br)N1CCC(c2noc3ccccc23)CC1,/,/,-9.3,/,/,/
Cc1cnc(NC(=O)CCNC(=O)c2ccccc2Cl)s1,?,8.8%,-7.0,6.3%,-3.3%,16.4%
CCOC(=O)N1CCN(C(=O)c2cc(S(=O)(=O)N3CCc4ccccc43)ccc2OC)CC1,-9.6%,1.78µM*,-14.2,32.3%,4.5%,?
COc1ccccc1C(=O)Nc1ccc(S(=O)(=O)N2CCc3ccccc32)cc1,?,-27.9%,-29.0,/,2.8%,-34.2%
CCCCCc1ccc(OCCC[n+]2ccccc2)c(CCCCC)c1,7.08µM*,?,-98.6*,17.8µM*,-3.8%,10µM*

# Source: PubChem BioAssay (National Center for Advancing Translational Sciences (NCATS))
